# Screening data: PubChem, National Center for Advancing Translational Sciences (NCATS)
# WRN inhibitor – inhibitors of human WRN helicase | WRN helicase unwinding, fluorescent forked duplex, kinetic | Potency, µM (highest dose often 114 µM), actives largely listed as inhibitors | actives 0.46% (n = 360,000); also: nearly all actives have a fitted effect of over 55% in size
#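 Primary qHTS, 1536-well format. 20 nM WRN + compound, 15 min RT; start with 100 nM forked fluorophore/quencher duplex, 2 mM ATP (final); kinetic read ex 525/em 598 nm.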
# PLK1 PBD inh – inhibitors of human PLK1 polo-box domain binding | Plk1 PBD binding of FITC phosphopeptide, fluorescence polarization | Potency, µM, actives largely listed as inhibitors | actives 2.8% (n = 360,000) | AID 720504; also: series mostly up to about 57 µM; nearly all actives have a fitted effect of over 65% in size
# VDR inh – inhibitors of human vitamin D receptor. P11473. VDR-SRC2-3 peptide fluorescence polarization, 2 h. Potency, µM, hits mostly inhibitors. actives 0.93% (n = 400,000)
#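 Fluorescence polarization assay measuring small-molecule disruption of VDR binding to the coregulator peptide SRC2-3. Compounds were pin-transferred (23 nl) into the reagent mix and incubated 2 h at room temperature before reading.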
# FEN1 inh – inhibitors of human flap endonuclease 1 | P39748 | Recombinant FEN1 flap cleavage, fluorescence, 15 min | Potency, µM (highest dose often 114 µM), most hits filed as inhibitors | actives 0.35% (n = 390,000); also: nearly all actives have a fitted effect of over 65% in size
#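 Nuclease activity of 10 nM FEN1 was measured after 15 min of room-temperature exposure to titrated compounds, by adding 50 nM flap substrate and reading plates at 0 and 15 min.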
# TCR activator – activates T cell receptor signaling; primary human leukocytes, anti-CD3, IL-2 HTRF, 48 h; Potency, µM (titrated, usually from 9.22 µM), hits mostly activators; 330,000 tested, under 10 active; AID 504894
#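 Readout: HTRF IL-2, Eu-cryptate/d2 antibody pair, 320nm excitation, 665nm emission. Stimulus: a-CD3 beads, no co-stimulation. Cells: primary human leukocytes. Exposure: 48 hr with compound.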
# PI5P4K alpha inh – blocks human PI5P4K alpha kinase activity; P48426; PI5P4Kalpha enzyme, ADP-Glo luminescence, 60 min; active compounds read low; max response, %; actives 1.2% (n = 330,000); active = max response of -50% or lower; inconclusive = between -30% and -50%; inactive = -30% or higher; also: value at the top dose of about 77 µM
#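 PI5P4Kalpha ADP-Glo assay; 5 microM ATP final; 60 min RT reaction; HEPES pH 7.4/EGTA/CHAPS, 5% DMSO; controls lacking substrate or enzyme; luminescent end-point.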
# A number is an active result; 0 = inactive; ? = inconclusive; - = no result given; [ ] = another dose, or the depositor's remark. Rows were chosen to be rich in hits. Some 3.7% of all compounds tested hit in one or more screens of this group. Unless noted, calls follow the shape of the dose curve; as a rule, active = well fitted curve in the direction sought with a large enough effect; inconclusive = small, poorly fitted or top-dose-only effect, or another doubt; inactive = no such curve, though single readings can be large; an effect the other way counts as inactive or inconclusive.
SMILES,WRN inhibitor,PLK1 PBD inh,VDR inh,FEN1 inh,TCR activator,PI5P4K alpha inh
Nc1ncnc2c1ncn2COC(CO)CO,-,-,0,0,-,-
O=S(=O)(c1cccc(C(F)(F)F)c1)N1CCN(C(=S)NCc2ccco2)CC1,0,0,0,0,0,0
CCN(c1ccc(OC)cc1)S(=O)(=O)c1csc(C(N)=O)c1,0,0,0,0,0,0
Cc1ccc(-c2cc(C(=O)N3CCN(c4ncccn4)CC3)c3cc(Br)ccc3n2)o1,?,6.7µM,0,0,0,-73
Cc1ccc(Nc2n[nH]c(=S)s2)cc1C,0,?,-,-,-,-74
COc1ccccc1NC(=S)NNC(=S)Nc1ccc(OC(F)F)cc1,0,24µM,?,0,0,0
Cc1ccc(S(=O)(=O)N(C(=O)c2ccncc2)c2ccc(OC(=O)c3ccncc3)c3ccccc23)c(C)c1,0,13.4µM,0,0,0,0
CCNC(=O)c1c(C)oc2ncn(C)c(=O)c12,-,-,0,0,-,-
CCC(CC)c1nnc(NC(=O)c2ccco2)s1,0,21µM,0,0,0,0
COc1ccc(NC2=CC(c3ccc(OC)cc3)N(c3ccc(OC)cc3)C2=O)cc1 (stereo unspecified),0,23.8µM,0,0,0,0
c1ccc(C2=Nn3c(nnc3-c3ccco3)SC2)cc1,0,30µM,0,0,0,0
CC(=O)Oc1cccc(N2C(=O)C3C4C=CC(C4=C(C)C)C3C2=O)c1 (stereo unspecified),0,16.8µM,?,0,-,0
CCN1CC2([N+](=O)[O-])C=CC(=O)C([N+](=O)[O-])(C1)C2CC(=O)c1ccccc1 (stereo unspecified),0,?,0,0,0,-53
O=C(O)CSc1nnc(CNc2cccc(C(F)(F)F)c2)n1Cc1ccco1,0,0,0,0,0,-71
COc1c(OC)c2[nH]c(=O)cc3c4ccccc4n(c1=O)c23,0,0,0,0,0,0
O=S(=O)(NCCNS(=O)(=O)c1cccs1)c1cccs1,0,0,0,0,0,0
NC(=O)c1ccc2[nH]ccc2c1,-,-,0,-,-,-
O=C(O)c1ccc(NC2=C/C(=N/S(=O)(=O)c3cccs3)c3ccccc3C2=O)cc1,0[11.6 µM],?,-,-,-,?
O=C(Nc1cc(C(F)(F)F)ccc1N1CCOCC1)c1c(F)c(F)c(F)c(F)c1F,0,29.9µM,0,0,0,0
O=[N+]([O-])c1ccc(-n2nnnc2-c2ccccc2)c([N+](=O)[O-])c1,0,0,0,0,0,0
COC(=O)/C=C/c1ccc2c(c1)S(=O)(=O)N(C1CCCC1)[C@H]2CC(=O)OC,-,-,-,0,-,-
Cn1ncc([N+](=O)[O-])c1C(=O)Nc1ccccc1C(=O)O,0,0,0,0,0,-51.6
Cc1ccc(O)c(C(=O)c2cnn(-c3ccccc3)c2)c1,?,3.4µM,?,0,0,?
Cc1ccc(O)c(C2=NNC(c3ccc(Cl)cc3)C2)c1 (stereo unspecified),0,0,0,0,0,0
C=C(C)C(=O)Nc1ccc2c(c1)OCCOCCOCCO2,?,0,0,?,0,-74
SMILES,WRN inhibitor,PLK1 PBD inh,VDR inh,FEN1 inh,TCR activator,PI5P4K alpha inh
Cc1ccc(C)c(N(C(=O)CCC(=O)Nc2cc(C)on2)C(C(=O)NC2CCCC2)c2ccco2)c1 (stereo unspecified),0,3.8µM,0,0,0,0
CN(C)c1ccc(/C=C2\C=Cc3ccccc32)cc1Cl,-,-,-,0,-,-
CCNc1ncc2nc(C)c(=O)n(CCc3ccccc3)c2n1,-,-,0,-,-,-
COc1ccc(/C=C2\SC(=S)N(CCCC(=O)Nc3ccccn3)C2=O)cc1OC,0,0,0,0,0,0
O=c1cc(CN2CCN(C/C=C/c3ccccc3)CC2)c2cc(O)c(-c3ccccc3)cc2o1,0,0,?,0,0,0
O=C(Nc1ccc(S(=O)(=O)Nc2nccs2)cc1)c1ccc(S(=O)(=O)N2CCOCC2)cc1,0,0,0,0,0,0
Cc1c(NC(=O)CSc2ccc3c(c2)OCCO3)c(=O)n(-c2ccccc2)n1C,0,27µM,0,0,0,0
COc1ccc(S(=O)(=O)c2c(O)c3ccc(C(=O)Nc4ccc(F)cc4)cc3[nH]c2=O)cc1,0,29.9µM,?,0,0,?
O=C(Nc1nc2c(F)cccc2s1)C1CC1,0,0,0,0,0,0
CCCCC(=O)Nc1cc(NC(=O)CC)ccc1Cl,0,0,0,0,0,0
